Measured values taken from the supplement of paper PMC6555819.

Assays:
Assay in all cases: PBM binding z-score (relative to random genomic background probes); higher = stronger binding; sequences stand for … in GC…GCGATTGACAGCGTAGAATGAAGG
[1] = tested on: FXR:RXRa (NR concentration 270 nM, RXRa partner concentration 90 nM)
Outline: (§1)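 Probes were double-stranded and carried 34-nt variable regions with direct-repeat seeds, single-nucleotide variants, half-site ablations and random human genomic background sequences, printed on custom Agilent 4×180K protein-binding microarrays. Arrays were incubated 1 h with ligand-free nuclear receptor dimers in PBS pH 7.4, 2% milk, 0.02% Triton X-100, 1 mM DTT, 0.2 mg/mL BSA and 0.4 mg/ml salmon testes DNA. Antibodies against each partner (one per run) detected binding, and scanned fluorescence was regression-normalized. Binding z-scores use the random background probes as reference.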

[2] = tested on: LXRa:RXRa (NR concentration 270 nM, RXRa partner concentration 90 nM)
Outline: as §1

[3] = tested on: LXRa homodimer (NR concentration 270 nM)
Outline: as §1

[4] = tested on: LXRb:RXRa (NR concentration 270 nM, RXRa partner concentration 90 nM)
Outline: as §1

[5] = tested on: LXRb homodimer (NR concentration 270 nM)
Outline: as §1

[6] = tested on: PPARa:RXRa (NR concentration 270 nM, RXRa partner concentration 90 nM)
Outline: as §1

[7] = tested on: PPARg:RXRa (NR concentration 180 nM, RXRa partner concentration 90 nM)
Outline: as §1

[8] = tested on: PPARg:RXRa 270nM:90nM, anti-RXR (NR concentration 270 nM, RXRa partner concentration 90 nM)
Outline: as §1

[9] = tested on: PPARg:RXRa 30nM:10nM, anti-RXR (NR concentration 30 nM, RXRa partner concentration 10 nM)
Outline: as §1

[10] = tested on: PPARg:RXRa 90nM:30nM, anti-RXR (NR concentration 90 nM, RXRa partner concentration 30 nM)
Outline: as §1

| Sequence | PBM binding z-score [1] | PBM binding z-score [2] | PBM binding z-score [3] | PBM binding z-score [4] | PBM binding z-score [5] | PBM binding z-score [6] | PBM binding z-score [7] | PBM binding z-score [8] | PBM binding z-score [9] | PBM binding z-score [10] |
| --- | --- | --- | --- | --- | --- | --- | --- | --- | --- | --- |
| AATTCAGGGTCATCGTAGGCCAGAGTACGCACAG | 7.63 | 6.71 | 4.2 | 5.55 | 2.29 | 6.2 | 7.36 | 7.02 | 3.49 | 5.72 |
| CAGCCTAGGTCAGGGCCAGTAAAGGAGGAACGTT | 1.69 | 0.93 | -0.563 | 0.471 | -1.1 | 2.26 | 0.751 | 0.991 | -0.53 | 0.142 |
| AGAATGAGGTTGCCAAAGATCAGGGAAACGCTTG | 0.0162 | 0.364 | -0.555 | 0.0727 | -0.656 | 0.857 | 0.786 | 0.932 | 0.289 | 0.435 |
| TCTTGTAGATTAGCAGGTTAAGAAAGCTGGCCAA | 0.383 | 0.641 | 0.135 | 0.57 | -0.424 | 0.897 | -0.494 | 1.4 | 2.55 | 2.07 |
| CTCGAAAGGTCGTGCACAGGTGAGTATACCAAAC | 5.53 | 4.43 | 0.217 | 4.18 | 0.385 | 5.18 | 3.43 | 4.58 | 1.66 | 3.05 |
| CCTACTGGGCCACGAAAGGTCATTGAGTCAGTGA | 3.83 | 5.32 | 5.25 | 4.4 | 0.561 | 4.87 | 5.06 | 5.06 | 2.55 | 4.22 |
| ACTAGCAGGCCAAGTTTAGGTCACTCAAACAAAG | 0.818 | 0.384 | 0.281 | 0.929 | -0.282 | 1.6 | 0.288 | 0.528 | -0.151 | 0.000314 |
| CTCGAAAGGTCGTGCTCAGGTGAGTCTACCAAAC | 4.93 | 3.85 | 0.251 | 3 | 0.082 | 4.65 | 2.04 | 3.85 | 0.42 | 2.48 |
| CGTCCAAGGTCATAGGAGGGCAGTGAAGACAGAT | 7.39 | 6.11 | 1.55 | 4.12 | 0.284 | 5.68 | 5.29 | 5.19 | 1.85 | 3.99 |
| CCTACTGGGCCATCTGGTCATTGATATCAACGTT | -0.161 | -0.364 | -0.126 | -0.0941 | -0.192 | 0.878 | 1.09 | 2.19 | 0.303 | 1.69 |
| GCGACTGGGGCATCAGCAGGTGACCATAACTTAA | -0.501 | -0.679 | -0.385 | 0.223 | -1.22 | 0.831 | 0.922 | 0.832 | -0.507 | -0.0151 |
| CGAACTAGCTCATCCAGGACAGTGAATACATTGA | -0.123 | -0.399 | 0.0441 | -0.293 | -0.166 | -0.4 | 0.522 | -0.572 | 0.105 | 0.154 |
| ATCGAAAGGTCGTGAGGTGAGCATACAGAAAGGC | 4.88 | 3.62 | -0.0763 | 2.89 | 0.368 | 4.84 | 3.58 | 4.56 | 1.29 | 2.96 |
| TTACCTAGGTGAAAGGTCGTTGATGCACGCCTTG | 3.04 | 2.96 | 0.393 | 2.74 | -0.415 | 5.66 | 10.4 | 9.22 | 9.2 | 10.2 |
| CGAAATAGGTCAGAACAGGACAGTGAAGGATGAT | 2.81 | 2.42 | 0.564 | 1.63 | 0.228 | 3.89 | 4.52 | 4.6 | 2.18 | 3.59 |
| CGAACTAGGTCAAGGACAGTGCATCTCCGCACGC | 3.37 | 2.49 | 0.582 | 1.38 | -0.386 | 4.35 | 7.23 | 6.31 | 3.38 | 5.86 |
| CCTAGCAGGCGAATCTGGGTCACTCAAGGCTTGA | 0.211 | 0.262 | -0.449 | 0.236 | -0.934 | 3.11 | 2.47 | 2.62 | -0.139 | 1.64 |
| TAGCCTAAGTCATTCAGGGGCCAGTATAGAAAGC | 0.125 | -0.0745 | -0.319 | 0.338 | -0.276 | 0.0691 | 0.0111 | 0.16 | -0.308 | -0.241 |
| GCTAGCAGGCCTTTTGGGTCACTCAATGACGGGC | 0.126 | -0.171 | -0.408 | 0.187 | -1.11 | 0.992 | 0.209 | 0.00506 | -0.68 | -0.138 |
| TCTTGTAGATCAAAGGTTAAGTAAGCCGAAGCCT | 2.04 | 2.34 | 0.244 | 2.28 | 0.0721 | 4.84 | 8.98 | 8.32 | 7.35 | 8.69 |
| GATACAGGGTCAGCAAGAGGCCAGAGTATGGAAA | 4.96 | 3.07 | -0.295 | 2.49 | -0.626 | 4.8 | 3.55 | 3.6 | 1.29 | 2.37 |
| GGAACGAGGGCATTAGAGTTGATAGCATGGCGAT | 0.899 | 2.35 | -0.104 | 0.257 | -0.699 | 1.22 | 0.982 | 0.676 | 0.105 | 0.129 |
| TCTTGTAGATGAAGCAGGTTAAGAAAGCCTGAGT | 0.563 | -0.122 | -0.489 | 0.276 | -0.649 | 0.511 | -0.527 | 0.925 | 2.72 | 1.69 |
| TAGCCTAGGTCATGGGCCAGAATACCACGCGAAC | 4.31 | 3.48 | 0.271 | 2.33 | -0.281 | 4.2 | 3.64 | 3.63 | 0.806 | 2.68 |
